# Many of the other results were omitted from the sample, so the strongest signals are more common in it than they were.
# B1: Erv46-EDTA (Saccharomyces cerevisiae), P39727 (protein)
# chain: MKFLVNVALVFMVVYISYIYAAAPEHHHHHHDYDIPTTENLYFQGAMDSVVTRPQLVVDRDRHAKLELNMDVTFPSMPCDLVNLDIMDDSGEMQLDILDAGFTMSRLNSEGRPVGDATELHVGGNGDGTAPVNNDPNYCGPCYGAKDQSQNENLAQEEKVCCQDCDAVRSAYLEAGWAFFDGKNIEQCEREGYVSKINEHLNEGCRIKGSAQINRIQGNLHFAPGKPYQNAYGHFHDTSLYDKTSNLNFNHIINHLSFGKPIQSHSKLLGNDKRHGGAVVATSPLDGRQVFPDRNTHFHQFSYFAKIVPTRYEYLDNVVIETAQFSATFHSRPLAGGRDKDHPNTLHVRGGIPGMFVFFEMSPLKVINKEQ
# Key:
# Assay in all cases: glycan array binding signal (z-score within array); higher = stronger binding
# Details in all cases: glycan notation: IUPAC condensed, linker removed
# [1] = molecular target: Fuc(a1-2)Gal(b1-3)[Fuc(a1-4)]GlcNAc(b1-2)Man(a1-3)[Fuc(a1-2)Gal(b1-3)[Fuc(a1-4)]GlcNAc(b1-2)Man(a1-3)]Man(b1-4)GlcNAc(b1-4)GlcNAc
# How it was run: (§1)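 Arrays were curated from the Consortium for Functional Glycomics database, 3228 in total, and kept only where the protein sequence was available. Binding is expressed as a within-array Z-score. This score was averaged across arrays of the same protein sequence at different concentrations or buffers and across linkers, and negative values can be read as non-binding.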
# [2] = molecular target: Fuc(a1-2)Gal(b1-4)Fuc(a1-3)]GlcNAc(b1-2)Man(a1-3)[Fuc(a1-2)Gal(b1-4)[Fuc(a1-3)]GlcNAc(b1-2)Man(a1-6)]Man(b1-4)GlcNAc(b1-4)GlcNAc
# How it was run: as §1
# Fuc(a1-2)Gal(b1-4)GlcNAc = molecular target: Fuc(a1-2)Gal(b1-4)GlcNAc
# How it was run: as §1
# [3] = molecular target: Fuc(a1-2)Gal(b1-4)[Fuc(a1-3)]GlcNAc(b1-2)[Fuc(a1-2)Gal(b1-4)[Fuc(a1-3)]GlcNAc(b1-4)]Man(a1-3)[Fuc(a1-2)Gal(b1-4)[Fuc(a1-3)]GlcNAc(b1-2)Man(a1-6)]Man(b1-4)GlcNAc(b1-4)GlcNAc
# How it was run: as §1
# [4] = molecular target: Fuc(a1-2)Gal(b1-4)[Fuc(a1-3)]GlcNAc(b1-3)Gal(b1-4)[Fuc(a1-3)]GlcNAc(b1-3)Gal(b1-4)[Fuc(a1-3)]GlcNAc
# How it was run: as §1
# [5] = molecular target: Fuc(a1-2)Gal6S(b1-4)Glc6S
# How it was run: as §1
# [6] = molecular target: Fuc(a1-2)[GalNAc(a1-3)]Gal
# How it was run: as §1
# [7] = molecular target: Fuc(a1-2)[GalNAc(a1-3)]Gal(b1-3)GalNAc(a1-3)[Fuc(a1-2)]Gal(b1-4)GlcNAc
# How it was run: as §1
# [8] = molecular target: Gal(a1-3)Gal(b1-4)GlcNAc(b1-2)Man
# How it was run: as §1
# [9] = molecular target: Gal(a1-3)Gal(b1-4)[Fuc(a1-3)]GlcNAc(b1-2)Man(a1-3)[Gal(a1-3)Gal(b1-4)[Fuc(a1-3)]GlcNAc(b1-2)Man(a1-6)]Man(b1-4)GlcNAc(b1-4)GlcNAc
# How it was run: as §1
# Gal(a1-4)Gal(b1-4)Glc = molecular target: Gal(a1-4)Gal(b1-4)Glc
# How it was run: as §1
# [10] = molecular target: Gal(b1-3)GlcNAc(a1-6)Gal(b1-4)GlcNAc
# How it was run: as §1
# [11] = molecular target: Gal(b1-3)GlcNAc(b1-3)Gal(b1-4)GlcNAc(b1-2)Man(a1-3)[Gal(b1-3)GlcNAc(b1-3)Gal(b1-4)GlcNAc(b1-2)Man(a1-6)]Man(b1-4)GlcNAc(b1-4)GlcNAc
# How it was run: as §1
# [12] = molecular target: Gal(b1-4)GlcNAc(b1-2)Man(a1-6)[Man(a1-3)]Man(b1-4)GlcNAc(b1-4)GlcNAc
# How it was run: as §1
# [13] = molecular target: Gal(b1-4)GlcNAc(b1-3)Gal(b1-4)GlcNAc(b1-2)Man(a1-3)[Gal(b1-4)GlcNAc(b1-3)Gal(b1-4)GlcNAc(b1-2)Man(a1-6)]Man(b1-4)GlcNAc(b1-4)GlcNAc
# How it was run: as §1
# [14] = molecular target: Gal(b1-4)GlcNAc(b1-3)Gal(b1-4)GlcNAc(b1-2)[Gal(b1-4)GlcNAc(b1-3)Gal(b1-4)GlcNAc(b1-6)]Man(a1-6)[Gal(b1-4)GlcNAc(b1-3)Gal(b1-4)GlcNAc(b1-2)Man(a1-3)]Man(b1-4)GlcNAc(b1-4)GlcNAc
# How it was run: as §1
# [15] = molecular target: Gal(b1-4)GlcNAc(b1-3)Gal(b1-4)GlcNAc(b1-2)[Gal(b1-4)GlcNAc(b1-3)Gal(b1-4)GlcNAc(b1-6)]Man(a1-6)[Gal(b1-4)GlcNAc(b1-3)Gal(b1-4)GlcNAc(b1-2)Man(a1-3)]Man(b1-4)GlcNAc(b1-4)[Fuc(a1-6)]GlcNAc
# How it was run: as §1
# [16] = molecular target: Gal(b1-4)GlcNAc(b1-3)Gal(b1-4)GlcNAc(b1-3)Gal(b1-4)GlcNAc
# How it was run: as §1
# [17] = molecular target: Gal(b1-4)GlcNAc(b1-3)Gal(b1-4)GlcNAc(b1-3)Gal(b1-4)GlcNAc(b1-2)Man(a1-3)[Gal(b1-4)GlcNAc(b1-3)Gal(b1-4)GlcNAc(b1-3)Gal(b1-4)GlcNAc(b1-2)Man(a1-6)]Man(b1-4)GlcNAc(b1-4)GlcNAc
# How it was run: as §1
# [18] = molecular target: Gal(b1-4)GlcNAc(b1-3)Gal(b1-4)GlcNAc(b1-3)Gal(b1-4)GlcNAc(b1-3)Gal(b1-4)GlcNAc(b1-3)Gal(b1-4)GlcNAc(b1-2)Man(a1-3)[Gal(b1-4)GlcNAc(b1-3)Gal(b1-4)GlcNAc(b1-3)Gal(b1-4)GlcNAc(b1-3)Gal(b1-4)GlcNAc(b1-3)Gal(b1-4)GlcNAc(b1-2)Man(a1-6)]Man(b1-4)GlcNAc(b1-4)[Fuc(a1-6)]GlcNAc
# How it was run: as §1
# [19] = molecular target: Gal(b1-4)GlcNAc(b1-3)Gal(b1-4)GlcNAc(b1-3)GalNAc
# How it was run: as §1
# [20] = molecular target: Gal(b1-4)GlcNAc(b1-3)[Fuc(a1-3)GlcNAc(b1-6)]Gal(b1-4)Glc
# How it was run: as §1
# Gal(b1-6)Gal = molecular target: Gal(b1-6)Gal
# How it was run: as §1
# [21] = molecular target: Gal3S(b1-4)[Fuc(a1-3)]Glc6S
# How it was run: as §1
# Gal6S(b1-3)GlcNAc = molecular target: Gal6S(b1-3)GlcNAc
# How it was run: as §1
binder,measurement,setting,value
B1,glycan array binding signal (z-score),[1],0.467
same,glycan array binding signal (z-score),[2],3.11
same,glycan array binding signal (z-score),Fuc(a1-2)Gal(b1-4)GlcNAc,-0.508
same,glycan array binding signal (z-score),[3],2.34
same,glycan array binding signal (z-score),[4],-0.775
same,glycan array binding signal (z-score),[5],0.075
same,glycan array binding signal (z-score),[6],-0.619
same,glycan array binding signal (z-score),[7],-0.454
same,glycan array binding signal (z-score),[8],0.805
same,glycan array binding signal (z-score),[9],2.74
same,glycan array binding signal (z-score),Gal(a1-4)Gal(b1-4)Glc,0.54
same,glycan array binding signal (z-score),[10],-0.279
same,glycan array binding signal (z-score),[11],0.126
same,glycan array binding signal (z-score),[12],-0.001
same,glycan array binding signal (z-score),[13],4.93
same,glycan array binding signal (z-score),[14],2.71
same,glycan array binding signal (z-score),[15],2.65
same,glycan array binding signal (z-score),[16],0.66
same,glycan array binding signal (z-score),[17],3.36
same,glycan array binding signal (z-score),[18],1.81
same,glycan array binding signal (z-score),[19],2.4
same,glycan array binding signal (z-score),[20],-0.11
same,glycan array binding signal (z-score),Gal(b1-6)Gal,-0.241
same,glycan array binding signal (z-score),[21],0.233
same,glycan array binding signal (z-score),Gal6S(b1-3)GlcNAc,-0.805
